A selection: hits, their analogues and other compounds. The true share with any hit is near 3.5%.
TEAD-YAP block = TEAD-YAP interaction inhibition, primary screen, TEAD-YAP interaction inhibitor project, luminescence, HEK-TIYL cells; actives 1.4% (n = 640,000); TEAD-Gal4/YAP UAS-luciferase luminescence; inhibition, % at 9.12 µM; in the data active = inhibition above about 32%;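 note: 0% = median of test compound wells and 100% = reference inhibitor wells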
GPR151 activ = activators of human GPR151, primary screen, cell-based, PathHunter beta-arrestin, luminescence. AID 1508602, 2020. actives 1% (n = 650,000). PathHunter beta-arrestin GPR151 cells. activation, % at 11.2 µM. G-protein coupled receptor 151 (Homo sapiens), Q8TDV0; in the data active = activation above about 4.9%;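 note: 0% = median of compound wells and 100% = cells with positive control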
Target sequence (Q8TDV0 whole entry, looked up): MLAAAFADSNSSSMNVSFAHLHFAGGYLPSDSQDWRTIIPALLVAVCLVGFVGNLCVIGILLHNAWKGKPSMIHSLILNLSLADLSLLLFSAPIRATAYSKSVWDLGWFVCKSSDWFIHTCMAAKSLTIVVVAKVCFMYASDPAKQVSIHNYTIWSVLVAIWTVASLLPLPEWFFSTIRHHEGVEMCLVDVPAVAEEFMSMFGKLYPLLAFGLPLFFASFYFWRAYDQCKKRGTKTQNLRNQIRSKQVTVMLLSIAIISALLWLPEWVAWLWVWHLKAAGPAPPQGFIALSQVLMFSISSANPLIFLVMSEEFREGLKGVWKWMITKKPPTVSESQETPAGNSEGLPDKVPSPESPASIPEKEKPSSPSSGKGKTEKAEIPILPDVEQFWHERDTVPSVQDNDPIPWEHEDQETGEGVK
FBW7 activator = FBW7 E3 ligase activators, primary screen, biochemical, AlphaScreen, human | actives 0.13% (n = 650,000) | AlphaScreen FBW7–phospho-cyclin E peptide binding, activator screen | normalized activity (activation), % at 26.1 µM; in the data active = normalized activity above about 1.9%;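 note: purified mutant Fbw7 with reduced substrate affinity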
MITF primary = MITF inhibitors, primary screen, biochemical, AlphaScreen, human | actives 0.91% (n = 650,000) | inhibition, % at 2.6 µM | Microphthalmia-associated transcription factor (Homo sapiens), O75030 | AlphaScreen MITF homodimerization, bead proximity signal; in the data active = inhibition above about 50%;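 note: 0% = vehicle wells with protein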
Numbers without * were called inactive.

SMILES | TEAD-YAP block | GPR151 activ | FBW7 activator | MITF primary
Cc1cc(C(=O)N/N=C/c2ccc([N+](=O)[O-])o2)n[nH]1 | 32* | -1 | 1 | 23
Cc1ccc(CN2C(=O)c3nccnc3C2=O)cc1 | -3 | -1 | 0 | -3
CC[n+]1c(/C=C/c2ccc(N(C)C)cc2)sc2cc(C)ccc21 | 89* | -1 | 0 | 23
COc1ccc(CCNc2nc(-c3ccc(OC)nc3)nc3nc[nH]c23)cc1 | 20 | 0 | 0 | 15
O=C(CN1CCN(CC(=O)Nc2ccc(Cl)c(C(F)(F)F)c2)CC1)Nc1ccc(F)cc1 | 12 | -1 | 0 | 17
Cc1ccc(CNC(=O)C(=O)NCc2ccc(Cl)cc2)cc1 | 3 | 0 | 0 | 11
Fc1cccc(-c2cnc3c(Nc4ccc5[nH]ccc5c4)nccn23)c1 | 13 | -3 | 0 | -22
CC(=O)Nc1ccc(Nc2nc(NCCCN3CCCC3=O)nc3c2ncn3-c2ccsc2)cc1 | 40* | -1 | 0 | 14
CN(C(=O)Cc1noc2ccccc12)c1cccc(C(F)(F)F)c1 | 13 | 0 | 1 | 20
O=C(c1ccc(N2C(=O)C3C4c5ccccc5C(c5ccccc54)C3C2=O)cc1)N1CCCCC1 (stereo not given) | -4 | -2 | 0 | -4
C#CC1(O)CCSC(C)(C)C1 (stereo not given) | -3 | -1 | 0 | -1
COc1cc(-c2[nH]nc3c2C(c2cc(OC)c(OC(C)=O)c(OC)c2)C(C#N)=C(N)O3)cc(OC)c1OC (stereo not given) | -7 | 0 | 0 | -13
COC(=O)c1cccc(NC(=O)c2ccc[n+](C)c2)c1 | -3 | 0 | 0 | -3
COCCn1nnnc1C(c1cccs1)N1CCOCC1 (stereo not given) | -4 | 0 | 0 | -8
Brc1ccc(C2Nc3c(I)cccc3C3C=CCC32)cc1 (stereo not given) | 11 | -2 | 0 | 10
Cc1cc(N2CCCCC2)nc(NCc2ccccc2)n1 | 48* | 2 | 0 | -11
CN(CC(=O)NCc1ccc(F)cc1)S(=O)(=O)c1cc2c(cc1Cl)NC(=O)CO2 | -5 | 3 | 0 | 0
COc1ccc(OC)c(CCNCc2c(C(=O)O)n(Cc3ccccc3)c3ccccc23)c1 | 20 | 0 | 1 | 13
COc1ccc(-c2nc(NCCN(C(C)C)C(C)C)c3ncn(C(C)C)c3n2)cc1 | 39* | 1 | 0 | -2
CCCNc1ccc2ncc(-c3ccc(OC)c(OC)c3)n2n1 | 34* | 0 | 0 | -21
CCn1nc(-c2ccccn2)nc2c(=O)n(C)c(=O)nc1-2 | 97* | -2 | 0 | 21
CC(=O)N(C1=C(NCCO)C(=O)c2ccccc2C1=O)c1cccc(Br)c1 | 86* | -4 | 0 | 0
CCn1c2ccccc2c2cc(CN3CCN(Cc4ccc(OC)c(OC)c4OC)CC3)ccc21 | -3 | -1 | 0 | 42
C=CCN1C(=O)/C(=C\c2cc(C)n(-c3ccc([N+](=O)[O-])cc3)c2C)C(=O)NC1=S | 0 | 0 | 0 | -2
CC[n+]1c(/C=C2\Sc3ccccc3N2CCO)ccc2cc(C)ccc21 | 53* | 1 | 0 | 10
SMILES | TEAD-YAP block | GPR151 activ | FBW7 activator | MITF primary
COc1ccc(CC(=O)N2CCC3(CC2)OCc2ccccc2O3)cc1OC | 55* | 0 | 1 | 7
CCOc1ccc(N(C(C)C(=O)Nc2ccccc2OCC)S(C)(=O)=O)cc1 (stereo not given) | 54* | 0 | 0 | 9
O=S(=O)(NCc1csc(-c2cccs2)n1)c1ccc(-c2ccccn2)s1 | 2 | 1 | 2.1* | 10
O=C(N/N=C/c1ccccc1F)/C(=C/c1ccccc1O)NC(=O)c1ccccc1 | 89* | -6 | 0 | 3
NC1=NC(=O)/C(=C/c2cn[nH]c2-c2ccccc2)S1 | -1 | 0 | 0 | 0
Cc1ccc2c(c1)C(c1ccccc1)N(C(=O)c1cc(Cl)cc(Cl)c1)CC(=O)N2 (stereo not given) | -4 | -1 | 0 | 6
CC(C)n1cnc2c(Nc3ccc(N4CCOCC4)cc3)nc(Nc3ccc(-n4ccnc4)cc3)nc21 | 50* | 4 | 0 | 3
COc1ccc(-c2csc(NC(=O)COC(=O)c3c(OC)cccc3OC)n2)cc1 | -25 | 1 | 0 | 3
CCN1/C(=C/c2cccc[n+]2C)Sc2ccc(C)cc21 | 52* | 1 | -1 | 4
Cc1ccc2nc(-c3cc(N)ccc3Cl)oc2c1 | -26 | -6 | 0 | -7
COc1ccc(-c2cnc3ccc(NCc4ccc(F)cc4)nn23)cc1 | 7 | -1 | 0 | 10
Cn1cccc1CN1CCN(C(=O)c2cccc(F)c2)CC1 | 10 | 3 | 0 | 27
Cc1ccnc(NC(c2ccncc2)c2ccc3cccnc3c2O)c1 (stereo not given) | 79* | 1 | 0 | 113*
CC(=O)c1ccc2c(c1)nc(C)n2-c1ccccc1 | -24 | 0 | 0 | 20
Cc1c2c(cc3c4c(c(=O)oc13)CCC4)CN(Cc1ccco1)CO2 | -3 | 0 | 0 | 13
COc1ccc(CCNc2ncnc3sc(C)cc23)cc1OC | 61* | 3 | 0 | -10
Cc1cc(N(C)C)nc(NCCNC(=O)C(C)(C)Oc2ccc(Cl)cc2)n1 | 32* | -2 | 1 | 9
COc1cccc(OC)c1C(=O)NCc1nc(-c2ccc(C)cc2)no1 | 9 | 3 | 0 | 6
COCCNCC(=O)N1c2ccccc2Sc2ccccc21 | 10 | 2 | 1 | 8
COc1cccc(N2C(=O)NC(=O)/C(=C/c3ccc([N+](=O)[O-])o3)C2=O)c1 | -7 | -2 | 0 | 67*
COc1ccccc1-c1cc(C(=O)N/N=C\c2ccccc2)[nH]n1 | -3 | 3 | 0 | 3
CC(C)C1=NN2C(=N)/C(=C/c3ccc([N+](=O)[O-])cc3)C(=O)N=C2S1 | 1 | -2 | 0 | 14
CC(CC(=O)Nc1ccc(F)cc1F)S(=O)(=O)c1ccc2c(c1)OCC(=O)N2 (stereo not given) | 4 | 0 | 0 | 10
CCOC(=O)N1CCN(c2c(NCc3ccccc3)c(=O)c2=O)CC1 | 56* | 0 | 0 | -5
Cc1cccc(OCCCCN2CCNCC2)c1 | -3 | 2 | 0 | 14
